# Shown are actives, neighbours in structure and some others; about 1.2% of the full set was active somewhere.
# TSG101-PTAP inh: blocks PTAP/TSG101 interaction to inhibit HIV-1 budding; 340,000 tested, under 10 active; Fluorescence polarization, FITC-PTAP peptide / Tsg101 binding; AID 493005; Potency, µM (highest dose often 115 µM), actives largely listed as inhibitors; Q99816; active means well fitted inhibition curve with a large enough effect in the main read-out, with a control signal flat, not every such curve was filed as active; inconclusive means small, poorly fitted or top-dose-only effect, or effect the other way, or a change in a side signal; inactive means no such curve, though single readings can be large or run the other way
#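 Compounds were pin-transferred onto Tsg101 binding domain (10 uM final) in HEPES pH 7.5 buffer, then FITC-PTAP peptide was added at 50 nM final. After 20 min at RT, polarization reported peptide displacement across a qHTS concentration series.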
# ASM inhibitor: human S-ASM enzyme inhibition; placental ASM, HMU-PC fluorogenic substrate, 60 min; Potency, µM (titrated, usually from 57.5 µM), usual class: inhibitors; actives 0.006% (n = 340,000); AID 504937
#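 HMU-PC0 cleavage (9 uM final) by human placental ASM, 60 min at 37 °C following 10 min compound exposure at RT; stopped at pH 10, fluorescence Ex 386/Em 447 nm.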
# Anesthetic bind: binds horse apoferritin like a general anesthetic | apoferritin/1-aminoanthracene competitive binding, fluorescence | Potency, µM (doses to about 77.5 µM), usual class: inhibitors | actives 0.074% (n = 350,000); further: nearly all actives have a fitted effect of over 20% in size
#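 Horse-spleen apoferritin (10 uM) in 50% saturated 1-aminoanthracene in PBS was incubated 10 min at room temperature with compound. Fluorescence (ex 380, em 535 nm) was normalized to free and bound 1-AMA, with concentration-response fitted by a four-parameter Hill equation.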
# BRCA1 expr up: activators of BRCA1 expression; MCF7-BRCA1-FFLuc reporter, luminescence, 48 h; response scale: scaled: vehicle 0%, 10 µM genistein 100%; Potency, µM (series often up to 46.1 µM), actives largely listed as activators; actives 1.1% (n = 380,000); further: nearly all actives have a fitted effect of over 80% in size
#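 Quantitative HTS in MCF7 cells stably reporting BRCA1 expression via firefly luciferase. Compound treatment lasts 48 h at 37 °C in phenol-red free MEM. Activation is expressed relative to genistein at 10 microM and DMSO.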
# TSHR antagonist: antagonists of human thyroid stimulating hormone receptor; actives 0.2% (n = 330,000); AID 504810; TSHR-expressing cells, TSH-stimulated cAMP HTRF, 2 h; hits give low values; activity change, negative = inhibition, % at 11.5 µM;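 active means activity change below a set negative limit, meaning inhibition stronger than a set level, cut at about -70% in these data; inconclusive means activity change between two set negative limits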
# Target sequence (P16473 whole entry, looked up): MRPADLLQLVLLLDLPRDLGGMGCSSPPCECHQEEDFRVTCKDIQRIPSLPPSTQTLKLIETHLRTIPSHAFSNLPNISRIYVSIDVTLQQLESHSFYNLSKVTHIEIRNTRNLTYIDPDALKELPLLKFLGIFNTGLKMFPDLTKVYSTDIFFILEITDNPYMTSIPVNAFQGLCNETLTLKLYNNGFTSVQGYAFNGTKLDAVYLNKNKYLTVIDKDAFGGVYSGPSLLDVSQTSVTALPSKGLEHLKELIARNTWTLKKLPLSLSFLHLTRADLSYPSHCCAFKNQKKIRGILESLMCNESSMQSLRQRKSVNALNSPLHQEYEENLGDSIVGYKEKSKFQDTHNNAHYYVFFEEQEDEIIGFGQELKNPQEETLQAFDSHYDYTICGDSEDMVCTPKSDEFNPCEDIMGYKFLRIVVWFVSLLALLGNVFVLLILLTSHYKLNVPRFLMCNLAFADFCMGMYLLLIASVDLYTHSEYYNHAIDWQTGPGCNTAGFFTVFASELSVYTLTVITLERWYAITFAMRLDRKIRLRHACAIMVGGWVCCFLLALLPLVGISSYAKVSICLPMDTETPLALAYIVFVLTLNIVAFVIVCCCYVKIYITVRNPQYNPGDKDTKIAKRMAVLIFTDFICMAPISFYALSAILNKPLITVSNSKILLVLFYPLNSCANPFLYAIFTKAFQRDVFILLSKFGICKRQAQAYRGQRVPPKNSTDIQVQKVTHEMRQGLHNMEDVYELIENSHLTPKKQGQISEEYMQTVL
#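 Cell-based HTRF cAMP assay; TSHR cells + compound, TSH EC80 (4nM final), 2 h, 37 deg C. Lysis with anti-cAMP cryptate and cAMP-d2, 30 min RT, read 665/620 nm.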
# A number is an active result; n = inactive; u = inconclusive; x = no result shown; [ ] = another dose, or the depositor's remark. Unless noted, the call rests on the fitted dose curve; in most records, active means well fitted curve in the direction sought with a large enough effect; inconclusive means small, poorly fitted or top-dose-only effect, or another doubt; inactive means no such curve, though single readings can be large; an effect the other way counts as inactive or inconclusive.
SMILES,TSG101-PTAP inh,ASM inhibitor,Anesthetic bind,BRCA1 expr up,TSHR antagonist
CC(OC(=O)c1ccc([N+](=O)[O-])o1)C(=O)Nc1nc(-c2ccc(F)c(F)c2)cs1 (stereo not given),n,n,x,13µM,n
Nn1c(COc2ccc(Cl)cc2)nc2ccccc2c1=O,n,n,n,5.6µM,n
COc1cc2nc(N3CCCN(C)CC3)nc(N)c2cc1OC,x,x,x,n,x
Cc1ccc(N)c(Cl)c1,x,x,n,x,x
CCOc1nc(Nc2ccccc2F)nc(OCC)n1,n,n,n,n,n
COC(=O)C1=NOC2(C=C(Br)C(OC)=C(Br)C2=O)C1 (stereo not given),x,x,n[15.3 µM],x,x
O=C(NCCc1ccccc1)c1n[nH]c2ccccc12,n,n,u,3.16µM,n
O=C(OCC(=O)N1CCOCC1)c1ccc2ccccc2c1O,n,n,x,3.16µM,n
CCOC(=O)c1cc2cc(OC)ccc2[nH]1,n,n,n,5.6µM,n
CC(C)C(=O)Nc1ccc2oc(-c3cc(F)c(F)cc3Cl)nc2c1,n,n,n,2.8µM,n
COCCn1c(C)cc(C(=O)COC(=O)c2ccc(NC(=O)CC#N)cc2)c1C,n,n,n,2.8µM,n
Cc1ccnc2cc(Cl)c(Cl)cc12,x,x,x,n,x
O=S(=O)(N1CCN(c2nc(-c3cccs3)nc3ccccc23)CC1)C(F)(F)F,x,x,x,n,x
Brc1ccc(-c2csc(N3CCCCCC3)n2)cc1,n,n,n,u,n
Cc1ccc(-n2ncc3c(Nc4cccc(C)c4)ncnc32)cc1,x,x,n,2.8µM,x
CS(=O)(=O)N1CCc2cc(C(=O)OCC(=O)c3ccccc3)ccc21,n,n,n,10µM,n
COc1ccc(C2CC(c3ccccc3)Oc3cc4c(cc32)OCO4)cc1 (stereo not given),x,x,n,x,x
CNc1nnc(CSc2nc3ccccc3s2)s1,n,n,n,11µM,n
O=c1n(Cc2ccccc2)nc2n1-c1ccccc1SC2,n,n,n,n,n
O=C(CSc1nc2ccccc2n1S(=O)(=O)c1ccccc1)N1CCCCC1,n,n,n,14.1µM,n
O=C(CN1C(=O)C2CCCCC2C1=O)OCn1nnc2ccccc2c1=O (stereo not given),n,n,n,n,n
CC(N)(C(=O)O)c1cccc(CC(=O)O)c1 (stereo not given),x,x,n,x,x
Nc1ccc(C2CCCc3nonc32)c2nonc12 (stereo not given),n,n,18µM,n,n
COC(=O)Cc1c(OC)ccn(CCc2c[nH]c3ccccc23)c1=O,n,n,n,2.2µM,n
CCOC(=O)c1sc(NC(=O)c2ccc3nc[nH]c3c2)nc1C,n,n[11.5 µM],n,n,n
SMILES,TSG101-PTAP inh,ASM inhibitor,Anesthetic bind,BRCA1 expr up,TSHR antagonist
COc1ccc(C(=O)NC(=O)Nc2ncccc2C)cc1,n,n,n,2.8µM,n
S=C(NCCCc1cnc[nH]1)NCCCN(CCc1ccccc1)c1ccc(Br)cn1,x,x,x,n,x
O=C(Cn1cc(SCc2cccc(F)c2)c2ccccc21)N1CCOCC1,x,x,n,x,x
O=C(c1cc(COc2ccc(F)cc2Cl)on1)N1CCSCC1,n,n,n,6.3µM,n
COc1ccc(-n2nc(C(=O)NCC(=O)NCCCN3CCN(C)CC3)c3ccccc3c2=O)cc1,n,n,n,n,-100.2
Nc1ccc(Oc2cc(N)cc(Oc3ccccc3)c2)cc1,n,n,n,7.08µM,n
CC[C@H](NC(=O)[C@H](CCC(=O)O)NC(=O)[C@H](CCC(=O)O)NC(=O)[C@H](CC(=O)O[S+](=O)([O-])c1cccc2c(NCCN)cccc12)NC(=O)[C@H](CCC(=O)O)NC(=O)[C@H](CC(=O)O)NC(C)=O)C(=O)ON[C@@H](C)C(=O)N[C@@H](CO)C(=O)N[C@@H](CCCCNC(=O)c1ccc(N=Nc2ccc(N(C)C)cc2)cc1)C(N)=O,x,x,n,x,x
Cc1cc(Br)ccc1NC(=O)COC(=O)c1ccccc1OCC(=O)N(C)C,x,x,x,n,x
CNc1nc(-c2ccc([N+](=O)[O-])cc2)cs1,n,n,n,10µM,n
CC(C)NC(=O)c1ccc(-c2ccccc2C(F)(F)F)o1,n,n,n,11.2µM,n
N/C(=N\OC(=O)c1ccccc1)c1cccnc1,n,n,n,11µM,n
O=Cc1s/c(=N\S(=O)(=O)c2ccccc2)n(CCCCl)c1Cl,n,n,n,n,-70.1
COc1ccc(-c2c(C)nn(-c3ccccc3)c2N)cc1,n,n,n,11µM,n
CC(=O)c1cccc(OCC(O)CNCCc2ccc(Cl)cc2)c1 (stereo not given),n,n,n,n,n
Nc1nc(-c2ccc(F)cc2)cs1,n,n,n,n,n
c1cc2c(cc1Cc1cncc(Cc3ccc4c(c3)OCO4)c1)OCO2,x,x,x,n,x
COc1ccccc1-n1cc(C(=O)NCC(=O)N2CCN(c3ccccc3)CC2)c2ccccc2c1=O,n,n,n,12.6µM,n
CCCCCc1ccc(-c2ccc(OC)cc2)nc1,n,n,n,8.9µM,n
CC1SCC(NC(=O)c2ccc(Cl)cc2)CS1 (stereo not given),n,n,n,11µM,n
CN(C)/C=C/C(=O)c1ccc(Oc2ncccn2)cc1,n,n,n,n,n
N/C(=N\OC(=O)c1ccccc1Cl)c1cccnc1,n,n,n,n,n
CCOC(=O)c1oc2ccc(/C=N/O)c(Cl)c2c1C,n,n,n,7.1µM,n
COC(=O)NC(/C(C(=O)OC)=C(\C)NCc1ccccc1)c1ccc2ccccc2c1 (stereo not given),x,x,n[15.3 µM],x,x
COc1cc(/C=N/NC(=O)c2ccoc2C)cc(OC)c1OC,n,n,x,n,x
CCOC(=O)/C(C#N)=C(C)/C=C1\Sc2ccccc2N1CC,u,n,n,3.16µM,n
SMILES,TSG101-PTAP inh,ASM inhibitor,Anesthetic bind,BRCA1 expr up,TSHR antagonist
Cc1cc(C)n(CC(O)COc2ccc(Cl)cc2Cl)n1 (stereo not given),n,n,n,11µM,n
COc1ccc(CN(Cc2ccccc2)C(=O)CN2CCN(C)CC2)cc1COc1ccc(NC(C)=O)cc1,x,x,x,n,x
O=C(Nc1nc2c(s1)CCCC2)c1cccs1,n,n,n,u,n
O=C(Nc1ccccc1)c1ccc(-c2ccccc2C(F)(F)F)o1,x,n,n,n,n
Nc1c(N=Nc2ccc([N+](=O)[O-])cc2)c(S(=O)(=O)O)cc2cc(S(=O)(=O)O)c(/C=C/c3ccccc3)c(O)c12,x,x,x,n,x
Cn1cc(CCNC(=O)c2ccc3nc(Cc4ccccc4F)oc3c2)cn1,n,n,n,2.5µM,n
O=C(CCN1C(=O)c2ccccc2C1=O)N1CCOCC1,n,n,n,n,n
O=[N+]([O-])c1ccc(/C=C2\C=C(C(O)c3ccc([N+](=O)[O-])cc3)c3ccccc32)cc1 (stereo not given),x,x,x,n,x
Nc1nc(CSC(=S)N2CCCCC2)nc(Nc2ccccc2)n1,n,n,n,14.1µM,n
Cc1ccc(Nc2cc(-n3cccn3)ncn2)c(C)c1,n,n,n,3.2µM,n
Cc1ccc2c(CC(=O)Nc3sccc3C(N)=O)coc2c1,n,n,n,1.26µM,n
COc1ccc(C2CC(c3ccccc3)Oc3cc(OC)ccc32)cc1 (stereo not given),x,x,n,x,x

# Screening results from PubChem BioAssay.
